Bioassay records deposited in PubChem BioAssay by National Center for Advancing Translational Sciences (NCATS).
An excerpt weighted towards active compounds, which were near 7.3% of everything screened.
Vaccinia mCherry: qHTS for Stage-Specific Inhibitors of Vaccinia Orthopoxvirus: mCherry Reporter Primary qHTS | Vaccinia virus mCherry reporter infection, fluorescence | Potency, µM (titrated, usually from 36.5 µM), usual class: inhibitors | 310,000 tested, 0.63% active; calls by dose curve; tested in A549 cells; note: nearly all actives have a fitted effect of over 35% in size
Vaccinia Venus: qHTS for Stage-Specific Inhibitors of Vaccinia Orthopoxvirus: Venus Reporter Primary qHTS; Vaccinia virus Venus reporter expression, fluorescence; Potency, µM (titrated, usually from 36.5 µM), usual class: inhibitors; 330,000 tested, 0.46% active; calls by dose curve; tested in A549 cells; note: nearly all actives have a fitted effect of over 30% in size
HCV inhibitor: qHTS Assay for Inhibitors of Hepatitis C Virus (HCV); 340,000 tested, 3.4% active; Huh7.5.1 HCVcc-Cre infection, luciferase reporter, 44 h; Potency, µM (series often up to 41.8 µM), usual class: inhibitors; active = well fitted inhibition curve with a large enough effect; inconclusive = small, poorly fitted or top-dose-only effect, or another doubt; inactive = no such curve, though single readings can be large or run the other way
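Whole-lifecycle infectious HCVcc-Cre system; cells 1,000/well, compound then virus (~0.5 moi) added 4 h after plating, 44 h culture. Luciferase read 15 sec following 15 min substrate incubation, room temp.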
HCMV inh: qHTS Assay for inhibitors of the human cytomegalovirus (HCMV); HFF cells, HCMV-luciferase reporter, 72 h; active compounds read low; activity change, negative = inhibition, % at 57.5 µM; 410,000 tested, 4.5% active; AID 1259415, 2018; in the data active = activity change below about -60%; inconclusive = no clear call, values can overlap the other calls; inactive = above about -39%
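After 16 h attachment at 37C, HFF cells received test compound and HCMV-luciferase (1 PFU/cell); reporter luminescence read 72 h later, data normalized against buffer-only and known inhibitor Salinomycin.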
FMDV antiviral: High Throughput Screening for Foot and Mouth Disease Virus Antivirals; FMDV antiviral cell-based qHTS; Potency, µM (doses to about 57.9 µM), hits mostly inhibitors; 410,000 tested, 1.2% active; calls by dose curve; tested in HEK293T cells; note: read-out not given here; nearly all actives have a fitted effect of over 45% in size
Numbers stand for hits; 0 = inactive; ? = inconclusive; - = no result shown; [ ] = another dose, or the depositor's remark.

SMILES	Vaccinia mCherry	Vaccinia Venus	HCV inhibitor	HCMV inh	FMDV antiviral
O=C(CCN1CCC2CCC(C2)C1)c1ccccc1 (configuration not stated)	0	0	0	0	?
COc1ccc(Oc2nc(-c3ccccn3)nc3ccccc23)cc1	4.47µM	?	12.6µM	-69.8	0
CC1CCN(CCCNC(=O)c2ccc3c(Cl)c4c(nc3c2)CCCC4)CC1	0	0	8.9µM	?	0
CC(=O)Nc1ccc(CN(C)CC2CCCN(CCc3cccc(C(F)(F)F)c3)C2)cc1 (configuration not stated)	0	0	1.41µM	0	0
O=C(N/N=C/c1cc([N+](=O)[O-])ccc1Cl)c1cc(-c2ccccc2)nc2ccccc12	-	-	0	0	?
CCCCN(C(=O)CSc1nn(-c2ccc(F)cc2)c(=S)s1)c1c(N)n(CCCC)c(=O)[nH]c1=O	0	0	?	0	0
Cc1ccc(C)c(NC(=O)Cn2c(=O)oc3cc(S(=O)(=O)NCc4ccccc4)ccc32)c1	0	0	-	0	0
Cc1ccc(CNC(=O)c2ccc([N+](=O)[O-])o2)cc1	?	?	?	0	0
Cc1ccc(-n2nc(CO)c(C(=O)NCCc3ccccc3)n2)cc1C	0	0	-	0	0
COc1ccc2[nH]c(=O)c(CN(C(=O)c3cccc(Cl)c3)c3cccc(C)c3)cc2c1	0	0	-	0	0
CCCCOc1ccc(C(=O)N2CCN(CCc3ccncc3)CC2)cc1	0	0	-	0	0
COC(=O)c1[nH]c2cc(C)ccc2c1NC(=O)CN1CCN(c2ccccc2OC)CC1	-	0	10µM	0	?
S=C(NCCSCc1ccc(Cl)cc1Cl)Nc1ccccc1	0	?	?	-62	?
O=C(NCCCc1ccccc1)c1cccc(NC(=O)C2CCCCC2)c1	0	0	4.5µM	0	0
COCCCNC(=O)C[C@@H]1C[C@@]2(C(=O)OC)CC(C)(C)CC=C2N(Cc2ccc3c(c2)OCO3)C1=O	0	0	-	-62.4	0
COc1ccc(S(=O)(=O)Nc2ccc3c(c2)C(=O)N([C@H](C)CO)C[C@H](C)[C@@H](CN(C)S(=O)(=O)c2ccc(OC)cc2)O3)cc1	?	?	0[8.37 µM]	-91.8	0
COc1ccc(-c2nn(-c3ccccc3F)cc2CNCCn2nc(C)cc2C)cc1	0	0	?	-73	?
O=C(Nc1ccccc1)N1CCC(c2nc(-c3ccc(S(=O)(=O)N4CCOCC4)cc3)no2)CC1	-	-	10µM	0	?
Cc1cc(C)c(NC(=O)C(C)n2nc(-c3ccc(C)c(C)c3)ccc2=O)c(C)c1 (configuration not stated)	0	0	-	0	0
O=C(CSc1n[nH]c(-c2ccccn2)n1)Nc1ccc(Cl)cc1	7.94µM	0	5.01µM	-95.6	0
COc1cc(=O)n2c(c1C(=O)NC(C)c1ccco1)CCN(Cc1ccnc3ccccc13)CC2 (configuration not stated)	0	0	-	-	0
COc1cccc(C(=O)N(c2ccc(C)cc2)C2C=CS(=O)(=O)C2)c1 (configuration not stated)	-	-	0	-101.3	0
Cc1ccc(C(=O)NCC(=O)OCC(=O)c2ccc3ccccc3c2)cc1	0	0	-	-	-
O=C(NCCOc1ccccc1)C1Nc2ccc(C(F)(F)F)cc2C2c3ccccc3CC12 (configuration not stated)	?	0	0	0	0
COc1ccc(S(=O)(=O)Nc2c(C)cc(C)cc2C)c2cccnc12	0	0	0	-62	?
SMILES	Vaccinia mCherry	Vaccinia Venus	HCV inhibitor	HCMV inh	FMDV antiviral
Cc1ccc(S(=O)(=O)NCc2ccc(C(=O)N3CCN(c4ccccn4)CC3)cc2)cc1	0	0	?	0	?
CCCCC[C@H](C)N1C[C@H](COCc2ccccc2)Oc2cc(N3CC[C@@H](N(C)C)C3)ccc2S1(=O)=O	0	0	-	-100.6	0
C[C@@]12C(=O)Nc3cc(F)ccc3C(=O)N1[C@H]1c3cc(Br)ccc3OC[C@@H]1[C@@H]2c1ccccc1	0	0	?	0	?
Cc1cccc(N2CCN(C(=O)C3CC(=O)N(C4CCCC4)C3)CC2)c1C (configuration not stated)	0	0	?	-63	?
CN=C1S/C(=C\c2cccn2-c2cccc(Br)c2)C(=O)N1C	-	-	0	-65	0
COc1cc2c(cc1NC(=O)Nc1cccc(C)c1)oc1ccccc12	0	0	?	0	0
COc1cc(C)ccc1OCCSc1nc2ccc(NC(=O)c3cccs3)cc2s1	0	0	-	0	0
Cc1ccc(S(=O)(=O)c2nc(NCCN(C)C)sc2Cl)cc1	-	-	0	?	0
O=C(/C=C/c1ccccc1)Nc1nc(-c2cccs2)ns1	0	0	-	0	0
COc1ccc(S(=O)(=O)N2CCC(O)(c3ccc(Cl)cc3)CC2)cc1	0	?	0	0	?
O=C(Nc1ccc(N2CCN(Cc3ccccc3)CC2)cc1)c1ccco1	0	0	0	-82	0
